Records with an inconclusive call do not appear. Active and inactive are the calls of the source. Calls come from the whole dose curve; as a rule, active = well fitted inhibition curve with a large enough effect; inconclusive = small, poorly fitted or top-dose-only effect; inactive = flat fitted curve, though single readings scatter.
target: Calcium and integrin-binding protein 1 (Homo sapiens) (UniProt Q99828); test: Primary qHTS for Identification of Calcium Integrin Binding Protein 1 (CIB1) Competitor (AID 1508620); conditions: CIB1-GST / FITC-alphaIIb peptide fluorescence polarization; series mostly up to 57.7 µM; activity change, negative = inhibition: at the top concentration;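 note: GST tagged CIB1 binding a fluorescein labelled alphaIIb integrin peptide tracer; top concentration of the series differs between compounds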
Procedure, shortened: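 CIB1-GST (1 uM final) and compound incubated 15 min at room temperature before adding FITC-alphaIIb peptide tracer (100 nM final). Competition for binding read by fluorescence polarization (ex 480, em 540) after another 15 min at room temperature.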
% is set by controls: 0 for no effect and ±100 for the full control effect.

Chain of Calcium and integrin-binding protein 1 (Homo sapiens) (Q99828 whole entry, looked up): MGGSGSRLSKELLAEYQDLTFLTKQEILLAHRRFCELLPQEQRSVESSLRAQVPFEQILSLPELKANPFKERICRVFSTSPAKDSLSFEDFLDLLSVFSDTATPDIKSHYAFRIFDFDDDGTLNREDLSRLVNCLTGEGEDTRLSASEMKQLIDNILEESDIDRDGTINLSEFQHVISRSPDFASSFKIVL

Structure (SMILES) | activity change, negative = inhibition
CC1=C2C(=O)C=C(CO)[C@@H]2[C@H]2OC(=O)[C@H](C)[C@@H]2[C@@H](O)C1 | -9.66% [at 114 µM] (inactive)
COc1ccc(C[C@H](N)C(=O)N[C@H]2[C@@H](O)[C@H](n3cnc4c(N(C)C)ncnc43)O[C@@H]2CO)cc1 | 3.37% [at 114 µM] (inactive)
C=C1CC23CC1(O)CCC2C1=CC2OC(=O)C(C)(C2O)C1C3C(=O)O (centres undefined) | -2.08% (inactive)
COc1cc(/C=C/C(=O)OC2CC3CCC2(C)C3(C)C)ccc1O (centres undefined) | 3.12% (inactive)
C[C@@H]1O[C@@H](O[C@H]2[C@H](OC(=O)[C@]34CCC(C)(C)C[C@H]3C3=CCC5[C@@]6(C)CC[C@H](O[C@@H]7O[C@H](CO[C@@H]8OC[C@H](O)[C@H](O)[C@H]8O)[C@@H](O)[C@H](O)[C@H]7O)C(C)(C)C6CC[C@@]5(C)[C@]3(C)C[C@H]4O)OC[C@@H](O)[C@@H]2O)[C@H](O)[C@H](O)[C@H]1O[C@@H]1OC[C@H](O)[C@H](O[C@@H]2OC[C@@H](O)[C@H](O)[C@H]2O)[C@H]1O (some centres undefined) | 0.282% [at 12.4 µM] (inactive)
C[C@@H]1O[C@@H](O[C@H]2[C@H](O[C@H]3[C@H](O[C@H]4CC[C@@]5(CO)C(CC[C@]6(C)C5CC=C5C7CC(C)(C)C[C@@H](O)[C@]7(C)CC[C@]56C)C4(C)C)O[C@H](C(=O)O)[C@@H](O)[C@@H]3O)OC[C@@H](O)[C@@H]2O)[C@H](O)[C@H](O)[C@H]1O (some centres undefined) | -1.21% [at 30.2 µM] (inactive)
C=C1CC[C@@H]2[C@](C)(CC[C@H](O)[C@@]2(C)CCC=C(C)C)[C@@H]1Cc1c[nH]c2ccccc12 | 3.84% (inactive)
CCCn1cnc2c(NCc3ccccc3)nc(N[C@H](CC)CO)nc21 | -3.36% [at 114 µM] (inactive)
C=CC1(C)C=C2C(=O)CC3C(C)(C)CCCC3(C(=O)O)C2(O)CC1 (centres undefined) | -1.98% (inactive)

From PubChem BioAssay (NCATS)
